# Measurements from PubChem BioAssay (EPA / NIEHS).
# Inconclusive results are not listed. Activity calls are given as the source filed them. The calls were made as follows, unless noted: active = hit-call score of the fitted dose curve at least 0.9, where 1 is the maximum; inactive = score below 0.9.
# Columns and labels:
# [1] = ATG_TCF_b_cat_CIS: Attagene CIS-FACTORIAL HepG2 Assay for human T-Cell-Factor with beta-catenin (TCF/b-cat) (AID 2282965); conditions: HepG2 TCF/beta-catenin cis-reporter transcription, actives raise or lower the signal
# Method in brief: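 Endogenous TCF/LEF activity read as reporter transcript level via RT-PCR and capillary electrophoresis fluorescence in transfected HepG2, 24 h exposure; gain or loss of signal fitted against DMSO controls.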
# [2] = ATG_TAL_CIS: Attagene CIS-FACTORIAL HepG2 Assay for human TAL Basal Promoter (AID 2282966); conditions: HepG2 Attagene cis-factorial TAL promoter reporter; actives raise or lower the signal;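 also: background control endpoint measuring basal TAL promoter reporter mRNA not a specific factor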
# Method in brief: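 Fluorescence of labelled reporter cDNA fragments, resolved by capillary electrophoresis, gave the readout. Human HepG2 liver cells carried transiently transfected cis-element reporter units and were treated for 24 hours; activity was fitted bidirectionally against DMSO.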
# [3] = ATG_TGFb_CIS: Attagene CIS-FACTORIAL HepG2 Assay for human Transforming Growth Factor (TGF) (AID 2282967); conditions: HepG2 Attagene CIS TGFb reporter, mRNA transcription; actives raise or lower the signal
# Method in brief: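 Cells were dosed for 24 hours, after which total RNA was reverse-transcribed and reporter sequences amplified, labeled and sized by capillary electrophoresis. Activity was fitted in both directions against DMSO.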
# [4] = ATG_VDRE_CIS: Attagene CIS-FACTORIAL HepG2 Assay for human Vitamin D Receptor Element (VDRE) (AID 2282968); conditions: HepG2 VDRE cis-reporter transcription, actives raise or lower the signal
# Method in brief: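 Reporter mRNA induction, quantified by capillary electrophoresis of fluorescently labelled RT-PCR products, was read 24 h after dosing HepG2 cells carrying transiently transfected cis-regulated reporter units; gain or loss relative to DMSO.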
# [5] = molecular target: Estrogen receptor (Homo sapiens) (UniProt P03372); assay: ATG_ERa_TRANS: Attagene TRANS-FACTORIAL HepG2 Assay for human Estrogen Receptor alpha (ERa) (AID 2282970; active = hit-call score of the fitted dose curve at least 0.9, where 1 is the maximum); conditions: HepG2 Attagene TRANS ERa GAL4 reporter, mRNA
# Method in brief: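 Human liver HepG2, transient transfection of multiple GAL4-UAS reporter units; TRANS format (exogenous NR-Gal4 chimera). 24 h dosing. Readout: reporter mRNA, RT-PCR, 6-FAM primer extension, HpaI digest, capillary electrophoresis. Positive direction vs DMSO.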
# [6] = molecular target: X-box-binding protein 1 (Homo sapiens) (UniProt P17861); assay: ATG_Xbp1_CIS: Attagene CIS-FACTORIAL HepG2 Assay for human X-box Binding Protein 1 (XBP1) (AID 2282972); conditions: HepG2 XBP1 cis-element reporter, Attagene multiplex; actives raise or lower the signal
# Method in brief: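 After a 24-hour chemical exposure of HepG2 cells carrying cis-regulated reporters, reporter mRNA levels are assessed. Quantification uses RT-PCR, 6-FAM labelling and capillary electrophoresis. Gain- or loss-of-signal is fitted against DMSO.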
# [7] = ATG_M_19_TRANS: Attagene TRANS-FACTORIAL HepG2 Assay for M19 Transcription Factor (Internal Marker) (AID 2282974; active = hit-call score of the fitted dose curve at least 0.9, where 1 is the maximum); conditions: HepG2 Attagene TRANS-FACTORIAL M19 internal marker reporter
# Method in brief: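 HepG2 cells transiently transfected with multiple GAL4-UAS reporter transcription units were exposed to chemicals for 24 h. Reporter mRNA was read by RT-PCR, 6-FAM primer extension, HpaI digestion and capillary electrophoresis; gain of signal fitted relative to DMSO.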
# [8] = molecular target: Oxysterols receptor LXR-alpha (Homo sapiens) (UniProt Q13133); assay: ATG_LXRa_TRANS: Attagene TRANS-FACTORIAL HepG2 Assay for human Liver X Receptor alpha (LXRa) (AID 2282980; active = hit-call score of the fitted dose curve at least 0.9, where 1 is the maximum); conditions: HepG2 Attagene TRANS reporter, LXRa transactivation
# Method in brief: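 Transfect HepG2 with GAL4-UAS multiplex reporter constructs (TRANS format, chimeric receptor-GAL4); treat 24 h; extract RNA, reverse-transcribe, PCR-amplify, FAM-label, HpaI-digest; resolve fragments by capillary electrophoresis. Upward response vs DMSO.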
# [9] = molecular target: Hepatocyte nuclear factor 4-alpha (Homo sapiens) (UniProt P41235); assay: ATG_HNF4a_TRANS: Attagene TRANS-FACTORIAL HepG2 Assay for human Hepatocyte Nuclear Factor 4 alpha (HNF4a) (AID 2282982; active = hit-call score of the fitted dose curve at least 0.9, where 1 is the maximum); conditions: HepG2 HNF4a transactivation reporter, mRNA readout
# Method in brief: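 Readout is fluorescent reporter-transcript fragments resolved by capillary electrophoresis after RT-PCR from HepG2 cells dosed for 24 h. Cells carried transfected GAL4-UAS reporter constructs measuring exogenous NR-GAL4 chimera activity; DMSO served as baseline.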
# [10] = molecular target: Transcriptional activator Myb (Homo sapiens) (UniProt P10242); assay: ATG_Myb_CIS: Attagene CIS-FACTORIAL HepG2 Assay for human Myeloblastosis (Myb) Proto-Oncogene Transcription Factor (AID 2282986); conditions: HepG2 Attagene CIS-FACTORIAL Myb reporter transcription; actives raise or lower the signal
# Method in brief: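 HepG2 cells were transiently transfected with cis-regulated multiple reporter transcription units reflecting endogenous Myb activity, then exposed to compound for 24 hours. Reporter mRNA was measured by RT-PCR with capillary electrophoresis; bidirectional fitting versus DMSO baseline.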
# [11] = molecular target: Estrogen-related receptor gamma (Homo sapiens) (UniProt P62508); assay: ATG_ERRg_TRANS: Attagene TRANS-FACTORIAL HepG2 Assay for human Estrogen-Related Receptor gamma (ERRg) (AID 2282977; active = hit-call score of the fitted dose curve at least 0.9, where 1 is the maximum;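 also: hits increase reporter signal over DMSO so potencies reflect activators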); conditions: HepG2 Attagene TRANS reporter, ERRg transactivation
# Method in brief: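 Transfect HepG2 with multiple GAL4-UAS reporter transcription units; dose chemicals 24 h; isolate RNA, reverse-transcribe with oligo(dT), PCR-amplify, label with 6-FAM, digest with HpaI; size fragments by capillary electrophoresis. DMSO serves as negative control.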
# [12] = molecular target: Glucocorticoid receptor (Homo sapiens) (UniProt P04150); assay: ATG_GR_TRANS: Attagene TRANS-FACTORIAL HepG2 Assay for human Glucocorticoid Receptor (GR) (AID 2282978; active = hit-call score of the fitted dose curve at least 0.9, where 1 is the maximum;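 also: activators score as hits since higher reporter transcript over DMSO is fitted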); conditions: HepG2 Attagene TRANS GR reporter, mRNA transcription
# Method in brief: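 HepG2 cells transiently transfected with multiplexed reporter units in which chimeric NR-GAL4 proteins drive GAL4-UAS reporters; 24 h compound exposure. Reporter mRNA measured by RT-PCR, 6-FAM labelling, HpaI digestion and capillary electrophoresis; gain-of-signal fitted versus DMSO.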
# [13] = molecular target: Oxysterols receptor LXR-beta (Homo sapiens) (UniProt P55055); assay: ATG_LXRb_TRANS: Attagene TRANS-FACTORIAL HepG2 Assay for human Liver X Receptor beta (LXRb) (AID 2282981; active = hit-call score of the fitted dose curve at least 0.9, where 1 is the maximum); conditions: HepG2 Attagene TRANS GAL4-LXRb reporter, mRNA
# Method in brief: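 Transient transfection HepG2 (multiplexed RTUs, GAL4-UAS); NR-Gal4 chimera; 24 h exposure; RNA → RT-PCR → 6-FAM primer extension → HpaI → CE; increase vs DMSO.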
# [14] = ATG_M_06_TRANS: Attagene TRANS-FACTORIAL HepG2 Assay for M06 Transcription Factor (Internal Marker) (AID 2282983; active = hit-call score of the fitted dose curve at least 0.9, where 1 is the maximum); conditions: HepG2 Attagene TRANS M06 internal marker reporter
# Method in brief: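 Transfect HepG2 with MRTUs → dose compounds 24 h → isolate RNA, oligo(dT) RT → PCR with reporter primers → 6-FAM primer extension → HpaI digest → CE fragment analysis. Positive direction vs DMSO.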
# [15] = ATG_GAL4_TRANS: Attagene TRANS-FACTORIAL HepG2 Assay for GAL4 (Internal Marker) (AID 2282976; active = hit-call score of the fitted dose curve at least 0.9, where 1 is the maximum); conditions: HepG2 Attagene TRANS GAL4 internal marker reporter
# Method in brief: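 First, HepG2 cells were transfected with reporter units under GAL4-UAS control. Next, they were treated with chemical for 24 h. Finally, RNA was reverse-transcribed, PCR-amplified, FAM-labelled and resolved by capillary electrophoresis, with induction scored against DMSO.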
# [16] = molecular target: Bile acid receptor (Homo sapiens) (UniProt Q96RI1); assay: ATG_FXR_TRANS: Attagene TRANS-FACTORIAL HepG2 Assay for Farnesoid X Receptor (FXR) (AID 2282979; active = hit-call score of the fitted dose curve at least 0.9, where 1 is the maximum;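 also: hits raise reporter mRNA above DMSO so AC50 marks FXR activation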); conditions: HepG2 Attagene TRANS FXR-GAL4 reporter transcription
# Method in brief: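 Transient transfection of HepG2 with multiplexed GAL4-UAS reporter units; exogenous FXR-GAL4 chimera. Dose 24 h → TriZol RNA → oligo(dT) RT → PCR, 6-FAM primer extension, HpaI cut → CE. Gain vs DMSO.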
# [17] = ATG_M_32_TRANS: Attagene TRANS-FACTORIAL HepG2 Assay for M32 Transcription Factor (Internal Marker) (AID 2282984; active = hit-call score of the fitted dose curve at least 0.9, where 1 is the maximum;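 also: transcript level of a background control reporter unit measured by RT-PCR and capillary electrophoresis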); conditions: HepG2 Attagene TRANS M32 internal marker reporter
# Method in brief: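 Measures reporter mRNA induction in human HepG2 liver cells after 24 h chemical treatment. Transcripts from transiently transfected GAL4-UAS reporter units are amplified, fluorescently labelled and sized by capillary electrophoresis; gain of signal relative to DMSO.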
# [18] = molecular target: Nuclear receptor subfamily 4 group A member 2 (Homo sapiens) (UniProt P43354); assay: ATG_NURR1_TRANS: Attagene TRANS-FACTORIAL HepG2 Assay for human Nuclear Receptor Related Protein 1 (NURR1) (AID 2282985; active = hit-call score of the fitted dose curve at least 0.9, where 1 is the maximum); conditions: HepG2 Attagene TRANS reporter, mRNA readout
# Method in brief: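 Transient transfection of HepG2, human liver cells, with multiple GAL4-UAS reporter transcription units. Cells dosed 24 h, RNA isolated, reverse-transcribed, PCR-amplified, FAM-labelled, HpaI-digested, sized by capillary electrophoresis. DMSO served as negative control.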
# Chain of Transcriptional activator Myb (Homo sapiens) (P10242 whole entry, looked up): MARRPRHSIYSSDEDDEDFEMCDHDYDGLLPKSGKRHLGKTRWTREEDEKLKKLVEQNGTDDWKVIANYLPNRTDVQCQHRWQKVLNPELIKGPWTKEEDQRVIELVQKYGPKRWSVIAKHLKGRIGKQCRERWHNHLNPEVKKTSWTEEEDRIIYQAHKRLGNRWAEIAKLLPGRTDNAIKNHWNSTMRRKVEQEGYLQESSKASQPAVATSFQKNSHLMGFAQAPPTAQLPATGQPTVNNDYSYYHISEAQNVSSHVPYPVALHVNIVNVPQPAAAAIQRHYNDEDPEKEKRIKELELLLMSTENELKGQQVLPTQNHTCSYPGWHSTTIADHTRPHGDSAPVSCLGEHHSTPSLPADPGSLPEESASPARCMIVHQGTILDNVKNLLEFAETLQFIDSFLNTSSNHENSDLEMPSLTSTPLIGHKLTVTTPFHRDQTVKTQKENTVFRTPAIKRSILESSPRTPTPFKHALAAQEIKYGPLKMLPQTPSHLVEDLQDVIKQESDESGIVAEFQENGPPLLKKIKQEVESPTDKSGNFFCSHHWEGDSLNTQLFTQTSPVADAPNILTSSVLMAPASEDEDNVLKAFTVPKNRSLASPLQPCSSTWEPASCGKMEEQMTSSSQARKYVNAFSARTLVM
# Chain of Estrogen receptor (Homo sapiens) (P03372 whole entry, looked up, the tested form may be a part): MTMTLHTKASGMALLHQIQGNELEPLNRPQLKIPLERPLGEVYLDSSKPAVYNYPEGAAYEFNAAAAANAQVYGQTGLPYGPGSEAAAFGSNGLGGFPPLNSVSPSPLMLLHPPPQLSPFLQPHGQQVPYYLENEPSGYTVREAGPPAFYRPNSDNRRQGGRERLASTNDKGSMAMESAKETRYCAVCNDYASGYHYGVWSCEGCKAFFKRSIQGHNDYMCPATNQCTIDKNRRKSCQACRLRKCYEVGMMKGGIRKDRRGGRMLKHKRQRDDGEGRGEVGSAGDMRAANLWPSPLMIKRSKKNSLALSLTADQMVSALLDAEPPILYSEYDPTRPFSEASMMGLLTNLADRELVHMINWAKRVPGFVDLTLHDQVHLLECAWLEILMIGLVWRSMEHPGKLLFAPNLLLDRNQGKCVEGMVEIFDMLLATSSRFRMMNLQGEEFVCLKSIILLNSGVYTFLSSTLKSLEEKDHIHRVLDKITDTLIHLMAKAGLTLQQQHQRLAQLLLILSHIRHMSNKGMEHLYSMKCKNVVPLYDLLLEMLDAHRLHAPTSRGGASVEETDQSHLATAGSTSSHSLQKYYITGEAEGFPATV
# Chain of Glucocorticoid receptor (Homo sapiens) (P04150 whole entry, looked up, the tested form may be a part): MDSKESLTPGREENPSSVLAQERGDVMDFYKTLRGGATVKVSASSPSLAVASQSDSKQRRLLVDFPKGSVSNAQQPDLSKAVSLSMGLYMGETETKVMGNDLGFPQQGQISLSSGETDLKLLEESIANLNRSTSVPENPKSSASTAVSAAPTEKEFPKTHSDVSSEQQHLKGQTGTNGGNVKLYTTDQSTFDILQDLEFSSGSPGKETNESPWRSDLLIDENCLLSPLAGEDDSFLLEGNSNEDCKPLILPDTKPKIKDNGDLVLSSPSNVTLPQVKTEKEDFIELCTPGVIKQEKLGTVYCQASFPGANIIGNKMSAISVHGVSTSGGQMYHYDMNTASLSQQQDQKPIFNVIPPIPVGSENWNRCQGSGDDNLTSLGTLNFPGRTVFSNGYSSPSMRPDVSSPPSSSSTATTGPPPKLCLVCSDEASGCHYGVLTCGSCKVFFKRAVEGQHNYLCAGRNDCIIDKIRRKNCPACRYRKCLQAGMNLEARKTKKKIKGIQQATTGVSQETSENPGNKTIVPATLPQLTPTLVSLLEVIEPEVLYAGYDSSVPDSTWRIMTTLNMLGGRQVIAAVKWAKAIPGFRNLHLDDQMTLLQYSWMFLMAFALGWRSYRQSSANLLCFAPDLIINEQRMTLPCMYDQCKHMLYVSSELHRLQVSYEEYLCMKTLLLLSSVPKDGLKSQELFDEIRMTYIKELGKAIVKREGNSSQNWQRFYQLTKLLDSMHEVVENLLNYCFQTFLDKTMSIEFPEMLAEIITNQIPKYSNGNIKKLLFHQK
# Chain of Hepatocyte nuclear factor 4-alpha (Homo sapiens) (P41235 whole entry, looked up, the tested form may be a part): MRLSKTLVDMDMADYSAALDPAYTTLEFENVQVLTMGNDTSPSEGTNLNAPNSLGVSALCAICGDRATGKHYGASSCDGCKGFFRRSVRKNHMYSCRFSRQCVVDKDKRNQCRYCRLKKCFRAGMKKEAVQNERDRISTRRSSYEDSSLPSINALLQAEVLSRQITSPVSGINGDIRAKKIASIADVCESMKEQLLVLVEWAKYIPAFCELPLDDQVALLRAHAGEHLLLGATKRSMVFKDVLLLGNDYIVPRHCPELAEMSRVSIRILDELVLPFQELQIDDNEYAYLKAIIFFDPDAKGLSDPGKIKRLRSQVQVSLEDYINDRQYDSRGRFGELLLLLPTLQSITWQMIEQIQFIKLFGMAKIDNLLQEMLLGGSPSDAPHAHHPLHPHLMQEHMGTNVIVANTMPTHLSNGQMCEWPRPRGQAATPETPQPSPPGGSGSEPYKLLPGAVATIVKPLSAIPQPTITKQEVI
# Chain of X-box-binding protein 1 (Homo sapiens) (P17861 whole entry, looked up): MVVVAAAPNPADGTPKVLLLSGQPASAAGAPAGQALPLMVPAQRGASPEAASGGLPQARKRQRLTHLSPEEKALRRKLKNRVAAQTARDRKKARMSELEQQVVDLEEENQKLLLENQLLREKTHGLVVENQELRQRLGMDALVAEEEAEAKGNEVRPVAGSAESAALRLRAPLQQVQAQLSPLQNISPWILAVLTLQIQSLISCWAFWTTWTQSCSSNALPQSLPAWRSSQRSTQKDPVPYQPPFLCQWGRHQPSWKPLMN
# Chain of Bile acid receptor (Homo sapiens) (Q96RI1 whole entry, looked up, the tested form may be a part): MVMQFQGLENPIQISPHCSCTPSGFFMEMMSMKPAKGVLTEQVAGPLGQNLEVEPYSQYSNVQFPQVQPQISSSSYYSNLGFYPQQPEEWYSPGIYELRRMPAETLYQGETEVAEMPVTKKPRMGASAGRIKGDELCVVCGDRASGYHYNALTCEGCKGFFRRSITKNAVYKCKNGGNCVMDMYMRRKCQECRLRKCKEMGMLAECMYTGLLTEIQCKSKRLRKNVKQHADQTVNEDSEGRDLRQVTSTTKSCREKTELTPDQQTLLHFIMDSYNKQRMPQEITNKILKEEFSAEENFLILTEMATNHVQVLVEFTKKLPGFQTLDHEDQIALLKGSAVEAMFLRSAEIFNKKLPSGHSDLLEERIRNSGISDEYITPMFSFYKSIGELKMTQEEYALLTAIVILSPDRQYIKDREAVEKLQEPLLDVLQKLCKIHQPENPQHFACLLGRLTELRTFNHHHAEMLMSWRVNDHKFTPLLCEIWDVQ
# Chain of Nuclear receptor subfamily 4 group A member 2 (Homo sapiens) (P43354 whole entry, looked up, the tested form may be a part): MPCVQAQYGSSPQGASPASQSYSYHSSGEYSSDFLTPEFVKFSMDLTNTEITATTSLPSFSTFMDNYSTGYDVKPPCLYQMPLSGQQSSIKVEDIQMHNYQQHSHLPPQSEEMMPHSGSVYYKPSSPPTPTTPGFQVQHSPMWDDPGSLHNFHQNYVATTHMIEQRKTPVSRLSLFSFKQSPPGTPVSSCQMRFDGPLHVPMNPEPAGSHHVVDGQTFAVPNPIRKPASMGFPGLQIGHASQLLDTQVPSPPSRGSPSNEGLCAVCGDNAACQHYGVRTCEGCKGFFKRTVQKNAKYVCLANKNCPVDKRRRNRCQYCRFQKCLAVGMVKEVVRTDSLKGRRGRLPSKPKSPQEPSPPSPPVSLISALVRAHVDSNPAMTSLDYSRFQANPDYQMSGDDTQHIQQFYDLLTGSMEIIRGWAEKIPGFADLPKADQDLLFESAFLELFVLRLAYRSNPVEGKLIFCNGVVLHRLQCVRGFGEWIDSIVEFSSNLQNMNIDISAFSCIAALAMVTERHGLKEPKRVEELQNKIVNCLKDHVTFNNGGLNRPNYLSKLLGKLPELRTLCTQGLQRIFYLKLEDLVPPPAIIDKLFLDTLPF
# Chain of Oxysterols receptor LXR-alpha (Homo sapiens) (Q13133 whole entry, looked up, the tested form may be a part): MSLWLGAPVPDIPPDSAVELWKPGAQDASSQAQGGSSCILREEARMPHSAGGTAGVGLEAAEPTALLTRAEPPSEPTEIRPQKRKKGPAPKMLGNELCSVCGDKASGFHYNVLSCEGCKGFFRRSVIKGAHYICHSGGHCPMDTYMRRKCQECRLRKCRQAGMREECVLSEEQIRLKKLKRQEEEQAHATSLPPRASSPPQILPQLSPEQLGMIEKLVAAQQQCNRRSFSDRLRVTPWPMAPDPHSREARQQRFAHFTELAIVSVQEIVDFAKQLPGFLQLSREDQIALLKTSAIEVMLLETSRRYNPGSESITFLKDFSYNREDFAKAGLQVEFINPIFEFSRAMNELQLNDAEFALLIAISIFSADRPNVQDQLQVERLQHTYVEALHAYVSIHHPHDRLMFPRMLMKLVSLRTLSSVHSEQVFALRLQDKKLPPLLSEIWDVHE
# Chain of Oxysterols receptor LXR-beta (Homo sapiens) (P55055 whole entry, looked up, the tested form may be a part): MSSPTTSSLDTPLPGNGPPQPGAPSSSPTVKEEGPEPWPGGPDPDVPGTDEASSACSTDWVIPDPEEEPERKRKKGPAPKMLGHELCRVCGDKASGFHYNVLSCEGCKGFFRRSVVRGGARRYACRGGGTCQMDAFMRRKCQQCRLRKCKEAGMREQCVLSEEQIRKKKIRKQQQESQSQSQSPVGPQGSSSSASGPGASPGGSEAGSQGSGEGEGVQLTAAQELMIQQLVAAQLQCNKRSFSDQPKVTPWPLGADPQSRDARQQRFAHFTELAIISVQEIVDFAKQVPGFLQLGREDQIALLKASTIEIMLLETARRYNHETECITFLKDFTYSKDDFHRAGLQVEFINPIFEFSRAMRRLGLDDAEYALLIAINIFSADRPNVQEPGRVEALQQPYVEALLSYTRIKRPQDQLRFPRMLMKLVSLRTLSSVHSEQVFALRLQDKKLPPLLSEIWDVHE
structure (smiles),measurement,setting,value
FC(F)(F)c1ccc(Cl)c(Cl)c1,outcome,[1],inactive
same,outcome,[2],inactive
same,outcome,[3],inactive
same,outcome,[4],inactive
same,outcome,[5],inactive
same,outcome,[6],inactive
same,outcome,[7],inactive
same,outcome,[8],inactive
same,outcome,[9],inactive
same,outcome,[10],inactive
CCCCC1CCCCC(=O)O1 (configuration not stated),outcome,[1],inactive
same,outcome,[2],inactive
same,outcome,[3],inactive
same,outcome,[4],inactive
same,outcome,[5],inactive
same,outcome,[6],inactive
same,outcome,[7],inactive
same,outcome,[11],inactive
same,outcome,[12],inactive
same,outcome,[13],inactive
same,outcome,[9],inactive
same,outcome,[14],inactive
same,outcome,[10],inactive
COc1ccccc1O,outcome,[1],inactive
same,outcome,[2],inactive
same,outcome,[3],inactive
same,outcome,[4],inactive
same,outcome,[5],inactive
same,outcome,[6],inactive
same,outcome,[7],inactive
same,outcome,[15],inactive
same,outcome,[12],inactive
same,outcome,[16],inactive
same,outcome,[8],inactive
same,outcome,[13],inactive
same,outcome,[10],inactive
CCCCN(CCO)CCO,outcome,[1],inactive
same,outcome,[2],inactive
same,outcome,[3],inactive
same,outcome,[4],inactive
same,outcome,[5],inactive
same,outcome,[6],inactive
same,outcome,[9],inactive
same,outcome,[14],inactive
same,outcome,[10],inactive
C=C/C(C)=C/C/C=C(\C)CCC=C(C)C,outcome,[1],inactive
same,outcome,[2],inactive
same,outcome,[3],inactive
same,outcome,[4],inactive
same,outcome,[5],inactive
same,outcome,[6],inactive
same,outcome,[12],inactive
same,outcome,[16],inactive
same,outcome,[14],inactive
same,outcome,[17],inactive
same,outcome,[18],inactive
same,outcome,[10],inactive
CC(=O)C1=C(C)[C@@H]2C[C@@]3(C1)[C@H](C)CC[C@H]3C2(C)C,AC50,[1],77.7 µM (active)
same,outcome,[2],inactive
same,outcome,[3],inactive
same,AC50,[4],161 µM (active)
same,AC50,[5],2.65 µM (active)
same,outcome,[6],inactive
same,outcome,[16],inactive
same,outcome,[17],inactive
same,outcome,[18],inactive
same,outcome,[10],inactive
